From PubChem BioAssay (EPA / NIEHS) come the findings set out here.

Details in all cases: mRNA level, 48 h; actives raise or lower the signal
Read-out in one assay: CYP4A11 (gene 1579)
As to the kind of experiment: LTEA_HepaRG_CYP4A11: Life Technologies and Expression Analysis (LTEA) Assay for CYP4A11 using HepaRG (AID 2283486). Summed up: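 Readout is CYP4A11 mRNA induction or suppression (qRT-PCR, ACTB/GAPDH/POLR2A normalization) in human HepaRG cells after 48 h chemical treatment, concentrations to 100 uM in 0.5% DMSO, fitted bidirectionally against vehicle.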

Read-out in assay [1]: Cytochrome P450 3A4 (Homo sapiens) (UniProt P08684)
As to the kind of experiment: LTEA_HepaRG_CYP3A4: Life Technologies and Expression Analysis (LTEA) Assay for CYP3A4 using HepaRG (AID 2283487). Summed up: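 Differentiated HepaRG cells in serum-free induction medium exposed in duplicate for 48 h to 8 half-log concentrations up to 100 uM in 0.5% DMSO. CYP3A4 mRNA measured by qRT-PCR normalized to ACTB, GAPDH and POLR2A; bidirectional fit versus DMSO.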

Read-out in assay [2]: DNA damage-inducible transcript 3 (DDIT3), DDIT3 (gene 1649)
As to the kind of experiment: LTEA_HepaRG_DDIT3: Life Technologies and Expression Analysis (LTEA) Assay for DNA damage-inducible transcript 3 (DDIT3) using HepaRG (AID 2283488). Summed up: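 HepaRG plated 48 h, switched to serum-free induction medium, dosed 48 h (100 uM top, half-log, 8 pts, 0.5% DMSO, n=2); RNA isolated; DDIT3 by qRT-PCR; bidirectional curve fit vs DMSO.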

Read-out in assay [3]: Pro-epidermal growth factor (Homo sapiens) (UniProt P01133)
As to the kind of experiment: LTEA_HepaRG_EGF: Life Technologies and Expression Analysis (LTEA) Assay for Epidermal growth factor (EGF) using HepaRG (AID 2283489). In a few lines: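 EGF expression changes in human HepaRG cells are scored by bidirectional fitting relative to 0.5% DMSO controls. Chemicals are tested at eight half-log concentrations up to 100 uM for 48 h in serum-free induction medium.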

Read-out in assay [4]: Early growth response protein 1 (EGR1) transcription factor, EGR1 (gene 1958)
The assay can be described thus: LTEA_HepaRG_EGR1: Life Technologies and Expression Analysis (LTEA) Assay for Early growth response protein 1 (EGR1) transcription factor using HepaRG (AID 2283490). Summed up: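 Read-out is EGR1 mRNA level by qRT-PCR, normalized to three housekeeping genes and analysed for gain or loss of signal against 0.5% DMSO. Source cells: human HepaRG, treated 48 h at up to 100 uM in half-log dilutions.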

Read-out in assay [5]: Ezrin (EZR), EZR (gene 7430)
As to the kind of experiment: LTEA_HepaRG_EZR: Life Technologies and Expression Analysis (LTEA) Assay for Ezrin (EZR) using HepaRG (AID 2283491). Summed up:
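Differentiated human HepaRG cells, 48 h after plating, were exposed in serum-free induction medium for 48 hours to eight half-log concentrations up to 100 uM in 0.5% DMSO. EZR mRNA was measured by TaqMan qRT-PCR, normalized to ACTB, GAPDH and POLR2A, and fitted bidirectionally against DMSO.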

Read-out in assay [6]: Cytochrome P450 3A7 (Homo sapiens) (UniProt P24462)
The assay can be described thus: LTEA_HepaRG_CYP3A7: Life Technologies and Expression Analysis (LTEA) Assay for CYP3A7 using HepaRG (AID 2283492). Summed up: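 Cells were thawed, plated, cultured 48 h, then treated for a further 48 h with chemicals (eight-point half-log series from 100 uM, 0.5% DMSO). RNA was isolated and CYP3A7 expression quantified by qRT-PCR normalised to ACTB, GAPDH and POLR2A.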

Read-out in a further assay: CYP3A5 (gene 1577)
The assay can be described thus: LTEA_HepaRG_CYP3A5: Life Technologies and Expression Analysis (LTEA) Assay for CYP3A5 using HepaRG (AID 2283493). Summed up:
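HepaRG plated 48 h, switched to serum-free induction medium, chemicals added 48 h (max 100 uM, half-log, 0.5% DMSO). RNA isolated; CYP3A5 by TaqMan qRT-PCR. Gain/loss vs DMSO.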

Read-out in assay [7]: Fatty Acid-Binding Protein 1 (FABP1), FABP1 (gene 2168)
The assay can be described thus: LTEA_HepaRG_FABP1: Life Technologies and Expression Analysis (LTEA) Assay for Fatty Acid-Binding Protein 1 (FABP1) using HepaRG (AID 2283494). In a few lines: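 HepaRG, 48 h post-plating switched to serum-free induction medium, then dosed 48 h (duplicate, 8 pts, ≤100 uM, 0.5% DMSO). RNA → Fluidigm TaqMan qRT-PCR, FABP1 normed to ACTB/GAPDH/POLR2A. Bidirectional curve fit vs DMSO.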

Read-out in assay [8]: Cytochrome P450 4A22 (Homo sapiens) (UniProt Q5TCH4)
As to the kind of experiment: LTEA_HepaRG_CYP4A22: Life Technologies and Expression Analysis (LTEA) Assay for Cytochrome P450 4A22 (CYP4A22) using HepaRG (AID 2283495). Summed up:
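Cryopreserved HepaRG cells, plated and cultured 48 h, then switched to serum-free induction medium and treated 48 h (duplicates, up to 100 uM, half-log steps, 0.5% DMSO). Expression change of CYP4A22 was fitted bidirectionally against vehicle.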

Read-out in assay [9]: Cytochrome P450 7A1 (Homo sapiens) (UniProt P22680)
The assay can be described thus: LTEA_HepaRG_CYP7A1: Life Technologies and Expression Analysis (LTEA) Assay for Cytochrome P450 7A1 (CYP7A1) using HepaRG (AID 2283496). In a few lines:
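HepaRG cells plated 48 h, then switched to serum-free induction medium and exposed in duplicate for 48 h to 8-point half-log series from 100 uM in 0.5% DMSO. CYP7A1 mRNA by qRT-PCR (TaqMan), normalized to ACTB/GAPDH/POLR2A; bidirectional fit versus DMSO.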

Read-out in assay [10]: Glutathione S-Transferase (GSTA2), GSTA2 (gene 2939)
As to the kind of experiment: LTEA_HepaRG_GSTA2: Life Technologies and Expression Analysis (LTEA) Assay for Glutathione S-Transferase (GSTA2) using HepaRG (AID 2283497). Summed up:
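HepaRG, 48 h dosing, 8-pt half-log CRC from 100 uM, 0.5% DMSO vehicle, n=2; RNA → Fluidigm TaqMan qRT-PCR; GSTA2 vs ACTB/GAPDH/POLR2A; gain/loss fit vs DMSO.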

Read-out in assay [11]: Glutamate-cysteine ligase catalytic (GCLC), GCLC (gene 2729)
The assay can be described thus: LTEA_HepaRG_GCLC: Life Technologies and Expression Analysis (LTEA) Assay for Glutamate-cysteine ligase catalytic (GCLC) using HepaRG (AID 2283498). In a few lines:
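Read-out is GCLC transcript level by Fluidigm-based TaqMan qRT-PCR, normalized to three housekeeping genes and fitted in both directions relative to 0.5% DMSO. Human HepaRG cells received chemicals for 48 h, up to 100 uM.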

Read-out in assay [12]: Glutamate-cysteine ligase regulatory (GCLM), GCLM (gene 2730)
The assay can be described thus: LTEA_HepaRG_GCLM: Life Technologies and Expression Analysis (LTEA) Assay for Glutamate-cysteine ligase regulatory (GCLM) using HepaRG (AID 2283500). In a few lines:
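Cells were plated, cultured 48 h, switched to serum-free induction medium, then dosed in duplicate for 48 h at eight half-log concentrations up to 100 uM. RNA was then profiled by qRT-PCR; gain or loss versus DMSO was fitted.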

Read-out in assay [13]: Heat shock 70 kDa protein 1 (HSPA1A), gene 3303
As to the kind of experiment: LTEA_HepaRG_HSPA1A: Life Technologies and Expression Analysis (LTEA) Assay for Heat shock 70 kDa protein 1 (HSPA1A) using HepaRG (AID 2283502). In a few lines:
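Readout is HSPA1A transcript level by microfluidic qRT-PCR, normalized to three housekeeping genes and analysed for gain or loss of signal relative to 0.5% DMSO. Human HepaRG cultures received test chemicals for 48 h at up to 100 uM.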

Read-out in assay [14]: 3-Hydroxy-3-Methylglutaryl-CoA Synthase 2 (HMGCS2), HMGCS2 (gene 3158)
As to the kind of experiment: LTEA_HepaRG_HMGCS2: Life Technologies and Expression Analysis (LTEA) Assay for 3-Hydroxy-3-Methylglutaryl-CoA Synthase 2 (HMGCS2) using HepaRG (AID 2283504). In a few lines:
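Expression of HMGCS2 in human HepaRG liver cells is measured by qRT-PCR 48 h after dosing (highest 100 uM, half-log series, 0.5% DMSO). Values come from bidirectional concentration-response fitting with DMSO as baseline.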

Read-out in another assay: HGF (gene 3082)
As to the kind of experiment: LTEA_HepaRG_HGF: Life Technologies and Expression Analysis (LTEA) Assay for Hepatocyte Growth Facto (HGF) using HepaRG (AID 2283505). In a few lines: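 Gain or loss of HGF mRNA in human HepaRG liver cells after 48 h chemical exposure; eight concentrations up to 100 uM with 0.5% DMSO vehicle, quantified by TaqMan qRT-PCR.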

Read-out in assay [15]: growth arrest and DNA damage 45 (GADD45G), GADD45G (gene 10912)
The assay can be described thus: LTEA_HepaRG_GADD45G: Life Technologies and Expression Analysis (LTEA) Assay for growth arrest and DNA damage 45 (GADD45G) using HepaRG (AID 2283499). Summed up:
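Human hepatic HepaRG line treated 48 h with chemicals (eight concentrations, half-log steps from 100 uM); transcript induction or repression of GADD45G scored by qRT-PCR versus DMSO vehicle.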

Read-out in assay [16]: Hypoxia-inducible factor 1-alpha (Homo sapiens) (UniProt Q16665)
As to the kind of experiment: LTEA_HepaRG_HIF1A: Life Technologies and Expression Analysis (LTEA) Assay for Hypoxia-inducible factor 1 (HIF1A) Trancription factor using HepaRG (AID 2283503). In a few lines:
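Differentiated HepaRG cells in serum-free induction medium exposed 48 h, in duplicate, to 8-point half-log series from 100 uM in 0.5% DMSO. HIF1A mRNA measured by TaqMan qRT-PCR, normalized to ACTB/GAPDH/POLR2A, fitted bidirectionally versus DMSO.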

Read-out in assay [17]: Glutathione S-transferase M3 (GSTM3), GSTM3 (gene 2947)
The assay can be described thus: LTEA_HepaRG_GSTM3: Life Technologies and Expression Analysis (LTEA) Assay for Glutathione S-transferase M3 (GSTM3) using HepaRG (AID 2283501). In a few lines:
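Changes in GSTM3 expression, an oxidative-stress marker, were scored by bidirectional curve fitting against 0.5% DMSO vehicle. Human HepaRG cultures received chemicals for 48 h in duplicate, highest concentration 100 uM with half-log dilutions.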

Activity calls are given as the source filed them. Rule for the calls: active = hit-call score of the fitted dose curve at least 0.9, where 1 is the maximum; inactive = score below 0.9.

Sequence of Cytochrome P450 3A7 (Homo sapiens) (P24462 whole entry, looked up): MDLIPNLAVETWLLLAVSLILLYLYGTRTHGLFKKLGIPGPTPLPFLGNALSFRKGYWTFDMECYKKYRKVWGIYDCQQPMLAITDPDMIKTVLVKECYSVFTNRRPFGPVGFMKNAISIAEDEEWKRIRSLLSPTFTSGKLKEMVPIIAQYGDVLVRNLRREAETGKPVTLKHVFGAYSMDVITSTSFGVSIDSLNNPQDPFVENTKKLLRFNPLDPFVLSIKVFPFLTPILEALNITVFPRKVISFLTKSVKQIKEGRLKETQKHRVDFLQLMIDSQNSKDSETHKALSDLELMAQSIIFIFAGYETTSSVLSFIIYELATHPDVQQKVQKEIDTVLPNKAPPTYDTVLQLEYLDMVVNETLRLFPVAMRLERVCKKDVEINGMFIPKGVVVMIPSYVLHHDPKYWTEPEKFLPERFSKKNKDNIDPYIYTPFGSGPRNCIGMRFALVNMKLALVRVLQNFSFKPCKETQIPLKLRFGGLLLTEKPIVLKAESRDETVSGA
Sequence of Cytochrome P450 3A4 (Homo sapiens) (P08684 whole entry, looked up): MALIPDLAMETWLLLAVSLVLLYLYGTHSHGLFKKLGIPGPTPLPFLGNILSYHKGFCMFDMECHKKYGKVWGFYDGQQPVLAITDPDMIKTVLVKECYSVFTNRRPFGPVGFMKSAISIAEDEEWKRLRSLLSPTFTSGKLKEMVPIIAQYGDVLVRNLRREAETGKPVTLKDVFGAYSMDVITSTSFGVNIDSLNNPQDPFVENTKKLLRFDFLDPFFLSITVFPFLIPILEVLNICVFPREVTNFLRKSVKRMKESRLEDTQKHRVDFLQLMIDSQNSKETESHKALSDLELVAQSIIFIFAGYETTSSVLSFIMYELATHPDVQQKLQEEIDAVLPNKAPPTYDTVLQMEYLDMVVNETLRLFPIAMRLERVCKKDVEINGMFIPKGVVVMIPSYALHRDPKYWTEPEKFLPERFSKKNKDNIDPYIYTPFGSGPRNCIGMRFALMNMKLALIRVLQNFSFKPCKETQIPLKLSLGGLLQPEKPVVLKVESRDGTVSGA
Sequence of Hypoxia-inducible factor 1-alpha (Homo sapiens) (Q16665 whole entry, looked up): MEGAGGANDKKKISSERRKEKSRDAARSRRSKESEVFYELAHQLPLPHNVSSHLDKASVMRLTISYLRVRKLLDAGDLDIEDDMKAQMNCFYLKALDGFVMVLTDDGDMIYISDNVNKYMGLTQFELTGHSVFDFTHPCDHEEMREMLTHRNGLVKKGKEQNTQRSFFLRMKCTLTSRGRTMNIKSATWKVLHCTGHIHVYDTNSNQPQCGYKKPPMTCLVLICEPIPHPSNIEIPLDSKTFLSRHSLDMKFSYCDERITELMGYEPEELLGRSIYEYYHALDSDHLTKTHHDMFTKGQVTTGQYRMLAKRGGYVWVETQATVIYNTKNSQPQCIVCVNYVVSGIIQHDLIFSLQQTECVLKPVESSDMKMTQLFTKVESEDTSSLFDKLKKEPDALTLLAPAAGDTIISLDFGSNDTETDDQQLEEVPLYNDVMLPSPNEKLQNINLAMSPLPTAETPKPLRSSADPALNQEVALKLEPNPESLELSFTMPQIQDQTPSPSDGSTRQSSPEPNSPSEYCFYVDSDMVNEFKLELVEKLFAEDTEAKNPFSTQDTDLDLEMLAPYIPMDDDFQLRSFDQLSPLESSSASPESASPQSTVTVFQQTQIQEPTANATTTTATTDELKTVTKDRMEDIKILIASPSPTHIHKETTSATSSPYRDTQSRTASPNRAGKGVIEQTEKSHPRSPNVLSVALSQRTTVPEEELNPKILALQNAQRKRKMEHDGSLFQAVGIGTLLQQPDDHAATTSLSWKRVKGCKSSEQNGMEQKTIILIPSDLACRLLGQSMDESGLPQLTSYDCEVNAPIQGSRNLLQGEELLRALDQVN

As for `C[C@]12CCC(=O)C=C1CC[C@@H]1[C@@H]2CC[C@]2(C)C(=O)CC[C@@H]12`, the AC50 is 85.7 µM (active) in the assay with CYP4A11 (gene 1579); 30.8 µM (active) in assay [1]; 50 µM (active) with CYP3A5 (gene 1577); 12.5 µM (active) in assay [7]; 72.7 µM (active) in assay [8]; 4.69 µM (active) in assay [9]. The call in [2], in assay [3], in assay [4], in assay [5], in assay [6] and in [10] was inactive. The outcome (in [11]; in [12]; in assay [13]; in [14]; with HGF (gene 3082)) was inactive.

As for `CC#Cc1cc(C)nc(Nc2ccccc2)n1`, the AC50 with CYP4A11 (gene 1579) was 1.1 µM (active); in assay [1], 28.2 µM (active); in assay [6] it was 41.6 µM (active); with CYP3A5 (gene 1577) it was 15.6 µM (active); in assay [7] it was 13.7 µM (active); in assay [8], 1.05 µM (active). Further, the AC50 in assay [9] was 13.8 µM (active); in [10] it was 28 µM (active); in [12] it was 50 µM (active); in [14], 32.5 µM (active); with HGF (gene 3082), 50 µM (active). Further, the compound was called inactive in [2], in assay [3], in assay [4], in assay [5], in assay [15] and in assay [13]. Further, in [16], the result was inactive.

In the case of `Cc1ccc(O)c(C)c1`, the compound was classed as inactive (with CYP4A11 (gene 1579); in assay [1]; in assay [2]; in [3]; in assay [4]; in assay [5]). Besides, the compound was classed as inactive (in assay [6]; with CYP3A5 (gene 1577); in assay [7]; in assay [8]; in assay [9]; in [10]). Also, the compound was called inactive in assay [11], in [15], in [12], in [17], in [13] and in assay [16]. Moreover, the compound was classed as inactive (in assay [14]; in the assay with HGF (gene 3082)).
